# This is part of a sample that, as a whole, favours compounds with a hit. Of some 83,000 tested, about 20% had one in any assay.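 Method: cells in 96-well plates; compound added at one concentration; 48 h incubation; percent growth measured; values under 10 scored active.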 A number with no mark means an inactive call. Activity calls are given as the source filed them.
# What was measured:
# Test in all cases: NCI-60 one-dose screen, 48 h (100 = growth as untreated, 0 = no growth, -100 = all killed)
# Conditions in all cases: 10 µM unless noted
# NCI-H23 lung = test system: NCI-H23 lung
# NCI-H226 lung = test system: NCI-H226 lung
# NCI-H322M lung = test system: NCI-H322M lung
# HOP-62 NSCLC = test system: HOP-62 NSCLC
# NCI-H460 lung = test system: NCI-H460 lung
# HOP-92 NSCLC = test system: HOP-92 NSCLC
# NCI-H522 lung = test system: NCI-H522 lung
# A549/ATCC NSCLC = test system: A549/ATCC NSCLC
# 786-0 renal = test system: 786-0 renal
# COLO 205 colon = test system: COLO 205 colon
# DU-145 prostate = test system: DU-145 prostate
# K-562 leukemia = test system: K-562 leukemia
# MDA-MB-231 breast = test system: MDA-MB-231 breast
# RXF 393 renal = test system: RXF 393 renal
# SF-268 CNS = test system: SF-268 CNS
# SF-295 CNS = test system: SF-295 CNS
# SF-539 CNS = test system: SF-539 CNS
# M14 melanoma = test system: M14 melanoma
# UACC-257 melanoma = test system: UACC-257 melanoma
# MALME-3M melanoma = test system: MALME-3M melanoma
SMILES,growth (NCI-H23 lung),growth (NCI-H226 lung),growth (NCI-H322M lung),growth (HOP-62 NSCLC),growth (NCI-H460 lung),growth (HOP-92 NSCLC),growth (NCI-H522 lung),growth (A549/ATCC NSCLC),growth (786-0 renal),growth (COLO 205 colon),growth (DU-145 prostate),growth (K-562 leukemia),growth (MDA-MB-231 breast),growth (RXF 393 renal),growth (SF-268 CNS),growth (SF-295 CNS),growth (SF-539 CNS),growth (M14 melanoma),growth (UACC-257 melanoma),growth (MALME-3M melanoma)
COc1cnc2c(c1)C(=O)c1c-2n(CCCN2CCN(CCO)CC2)c(=O)c2cc([N+](=O)[O-])ccc12,-40.2% (active),64%,-20.4% (active),39.8%,-75.7% (active),76.9%,38.3%,-88.9% (active),-85.4% (active),62%,43.3%,-26.6% (active),-35.8% (active),74.3%,31%,29.2%,57.5%,18.2%,,
O=C(NC(Cc1cn(Cc2ccccc2)cn1)C(=O)O)OCC1c2ccccc2-c2ccccc21 (stereo not drawn),98.7%,102%,106%,101%,115%,107%,84.2%,104%,102%,110%,113%,88.8%,133%,117%,107%,,94.6%,99.8%,99.1%,
COC(=O)C(N)CSC(c1ccccc1)(c1ccccc1)c1ccccc1 (stereo not drawn),45.5%,77.6%,9.37% (active),44.6%,8.85% (active),55.1%,-43.6% (active),31.3%,53.7%,1.18% (active),-24.3% (active),,3.44% (active),1.07% (active),28.4%,,-11.7% (active),-6.93% (active),,31.8%
CCNCCCn1c2c(c3ccc([N+](=O)[O-])cc3c1=O)C(=O)c1cc(OC)cnc1-2,-57.2% (active),-44% (active),2.15% (active),-66.6% (active),-63% (active),-11.5% (active),-16.1% (active),,-91.7% (active),-30.9% (active),2.6% (active),-3.04% (active),-32.6% (active),-85.8% (active),1.69% (active),-1.1% (active),-48.2% (active),-37.1% (active),-45.3% (active),-61.8% (active)
Cc1cc(C)nc(NC(N)=NCCc2ccccc2)n1,50.4%,52.6%,52.1%,52.4%,23.9%,39.2%,29.9%,33.1%,50.1%,40.1%,42.6%,,51.6%,51.4%,39.5%,,36.7%,31.8%,30.2%,
C=C(C)[C@@H]1CC[C@]2(CN)CC[C@]3(C)[C@H](CC[C@@H]4[C@@]5(C)CCC(=O)NC(C)(C)[C@@H]5CC[C@]43C)[C@@H]12,85.3%,88.1%,89.1%,81.6%,90.3%,54.6%,88%,,84.6%,75.9%,75%,-4.63% (active),58.7%,59%,64.5%,82.1%,75.2%,70.9%,29.6%,-14.1% (active)
O=P(O)(c1ccccc1)c1ccccc1I,96.4%,90%,94.1%,94.8%,97.2%,83.9%,80.7%,,109%,107%,109%,93.8%,97.1%,102%,99.8%,93.7%,101%,90.1%,76.5%,87.5%
CCOc1ccc(NC(=O)c2ccoc2COc2ccccc2)cc1,103%,111%,99.7%,111%,112%,95.2%,93.9%,,105%,123%,106%,88.8%,98.7%,106%,97.8%,101%,98.5%,104%,106%,100%
O=C1c2cc3c(cc2-c2c1c1ccc(Cl)cc1c(=O)n2C[C@H](O)[C@@H](O)[C@H](O)CO)OCO3,-18% (active),-49.6% (active),12.6%,-43.1% (active),0.505% (active),12.4%,-59.5% (active),,4.87% (active),-16.6% (active),3.84% (active),12%,6.7% (active),-47% (active),7% (active),-5.74% (active),-39.8% (active),4.34% (active),-49.4% (active),-28.2% (active)
Cn1c(=O)c2c(nc(N3CCCC3)n2C)n(C)c1=O,96.4%,102%,105%,104%,102%,90.9%,91.5%,,97%,110%,105%,99.2%,98.9%,104%,97.3%,102%,101%,92.3%,93.2%,103%
CC(=O)c1c(C)[nH]c(-c2nc3ccc(N4CCN(C)CC4)cc3[nH]2)c1-c1ccc2c(c1)OCCO2,50.1%,47.9%,45.8%,33.7%,62.7%,39%,48.7%,,40.9%,12.7%,74.3%,31.2%,36%,49.2%,68.8%,44.4%,41.7%,40.1%,48.2%,33.7%
Oc1cccc2oc(=S)[nH]c12,104%,106%,128%,104%,116%,102%,101%,107%,106%,117%,118%,118%,99.1%,112%,111%,118%,88.8%,111%,114%,
Cc1cc(N(CCCNc2ccnc3cc(Cl)ccc23)Cc2ccco2)nc(N2CCOCC2)n1,52.8%,82.7%,72.6%,64.4%,64.8%,51.8%,90.5%,,68%,56.7%,74.7%,26.9%,58.5%,71%,77.7%,62.7%,51.1%,72.5%,106%,92.8%
C=C(C)[C@@H]1CC[C@]2(C=O)CC[C@]3(C)[C@H](CC[C@@H]4[C@@]5(C)C/C(=C/c6cccnc6)C(=O)C(C)(C)[C@@H]5CC[C@]43C)[C@@H]12,75.6%,91.3%,100%,119%,85.7%,83.9%,72%,,101%,95.5%,92.1%,32.3%,93.8%,83.2%,85.8%,86.9%,96.5%,78.5%,84.5%,88.1%
O=c1[nH]c(=S)[nH]c2nc[nH]c12,88.6%,99.8%,118%,86.9%,112%,108%,,99.1%,91.6%,123%,107%,89.2%,109%,79.5%,97.9%,106%,105%,90.7%,96.6%,112%
Nc1nc2c(c(=O)[nH]1)C(c1ccc3c(c1)OCO3)C=C(C(=O)O)N2 (stereo not drawn),109%,115%,114%,115%,110%,117%,,99.2%,98.3%,119%,112%,99.7%,121%,120%,112%,94.2%,101%,112%,97%,101%

# Source: PubChem BioAssay (NCI)
